“And” between values parts separate entries of the source, which are not always exact repeats. Identical values can stand only once. Inconclusive results are not listed. More than one record can exist for a structure, and the calls need not agree. The source made the active and inactive calls. Unless noted, the call rests on the fitted dose curve; in most records, active means well fitted curve in the direction sought with a large enough effect in the repeat runs; inconclusive means weak or mixed curves; inactive means no such curve, though single readings can be large; an effect the other way counts as inactive or inconclusive.
What was measured:
[1] = A CellTox Green Cytotoxicity Assay to monitor cytotoxicity in HepG2 cells - 0 hour (AID 1224882); further: nearly all actives have a fitted effect of over 35% in size; further: potency means the concentration at half of the fitted maximal effect
In short: (§1)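 Nonlytic assay: viable cells exclude the dye, so fluorescence scales with cell death. HepG2 at 600 cells/well, compounds added after 5 h, signal read across 40 h.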

[2] = A CellTox Green Cytotoxicity Assay to monitor cytotoxicity in HepG2 cells - 32 hour (AID 1224883); further: nearly all actives have a fitted effect of over 50% in size; further: potency means the concentration at half of the fitted maximal effect
In short: as §1

[3] = A CellTox Green Cytotoxicity Assay to monitor cytotoxicity in HEK293 cells - 8 hour (AID 1224884); further: nearly all actives have a fitted effect of over 35% in size; further: potency means the concentration at half of the fitted maximal effect
In short: (§2)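 Seeding of HEK293 cells together with cytotoxicity dye preceded a 5 h incubation at 37 C/5% CO2. Test compounds in DMSO were then added and fluorescence monitored across 40 h.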

[4] = qHTS RealTime-Glo MT Cell Viability Assay in HEK293 cells - 24 hour (AID 1224886); further: nearly all actives have a fitted effect of over 50% in size; further: potency means the concentration at half of the fitted maximal effect
In short: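 Nonlytic real-time viability readout: viable cells convert prosubstrate to NanoLuc substrate, giving luminescence proportional to live cell number. HEK293, 600 cells/well, compound added after 5 h, continuous culture at 37 C.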

[5] = A CellTox Green Cytotoxicity Assay to monitor cytotoxicity in HEK293 cells - 16 hour (AID 1224888); further: nearly all actives have a fitted effect of over 35% in size; further: potency means the concentration at half of the fitted maximal effect
In short: as §2

[6] = qHTS RealTime-Glo MT Cell Viability Assay in HepG2 cells - 0 hour (AID 1224889); further: nearly all actives have a fitted effect of over 50% in size
In short: (§3)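 Luminescence read-out: viable HepG2 cells reduce a prosubstrate to a NanoLuc substrate, giving a signal proportional to live cell number. Reads taken at 0, 8, 16, 24, 32 and 40 h of compound exposure at 37 C.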

[7] = A CellTox Green Cytotoxicity Assay to monitor cytotoxicity in HepG2 cells - 8 hour (AID 1224890); further: nearly all actives have a fitted effect of over 45% in size; further: potency means the concentration at half of the fitted maximal effect
In short: as §1

[8] = qHTS assay to identify small molecule antagonists of the estrogen receptor alpha (ER-alpha) signaling pathway using the BG1 cell line in the presence of 0.1 nM 17-beta-estradiol - cell viability counter screen (AID 1259241); further: nearly all actives have a fitted effect of over 40% in size; further: potency means the concentration at half of the fitted maximal effect
In short: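 VM7Luc4E2 cells (endogenous ER-alpha, 4×ERE-luciferase), hormone-starved 5 days in charcoal-stripped FBS, were treated with compounds plus 0.1 nM 17beta-estradiol for 22 hr at 37C; viability read in same wells as CellTiter-Fluor live-cell protease fluorescence.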

[9] = qHTS assay to identify small molecule HDAC inhibitors (AID 1259364); further: potency means the concentration at half of the fitted maximal effect;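 further: wild-type HCT-116 cells with endogenous class I/II HDAC activity; nearly all actives have a fitted effect of over 45% in size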
In short: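 Relative class I and II HDAC activity is taken from the luminogenic signal in HCT-116 cells, with compound exposure 2 hr and reagent development 30 min at room temperature.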

[10] = qHTS assay to identify small molecule HDAC inhibitors - cell viability counter screen (AID 1259365); further: series mostly up to about 92 µM; nearly all actives have a fitted effect of over 50% in size
In short: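 Wild-type HCT-116 cells were seeded at 1,500 per well, incubated overnight at 37 C, then exposed to compounds in DMSO for 2hr. Viability was read by CellTiter-Glo luminescence after 30min at room temperature.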

[11] = qHTS assay to identify small molecule agonists of the sonic hedgehog signaling (Shh) pathway - cell viability counter screen (AID 1259366); further: nearly all actives have a fitted effect of over 50% in size; further: potency means the concentration at half of the fitted maximal effect
In short: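 NIH/3T3-derived 3T3 Gli1-Luc cells (stable Gli1-responsive firefly luciferase reporter) were seeded, rested 4 hr at 37 C/5% CO2, then exposed to compounds in DMSO for 24 hr; viability was read by CellTiter-Fluor fluorescence in the same wells.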

[12] = qHTS assay to identify small molecule antagonists of the sonic hedgehog signaling (Shh) pathway - cell viability counter screen (AID 1259367); further: nearly all actives have a fitted effect of over 55% in size; further: potency means the concentration at half of the fitted maximal effect
In short: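 NIH/3T3-derived Gli1-Luc reporter cells, 2,000/well, plated 4 hr before compound addition, then stimulated with conditioned medium for 24 hr at 37C. Viability measured in the same wells by CellTiter-Fluor fluorescence, reagent added at 23 hr for 1 hr.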

[13] = qHTS assay to identify small molecule agonists of the sonic hedgehog signaling (Shh) pathway (AID 1259368; calls by dose curve; further: nearly all actives have a fitted effect of over 15% in size; further: potency means the concentration at half of the fitted maximal effect)
In short: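 Mouse fibroblast (NIH/3T3) reporter cells with stably integrated Gli1-Luc were treated 24 hr with compound; firefly luciferase luminescence served as the read-out.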

[14] = qHTS RealTime-Glo MT Cell Viability Assay in HepG2 cells - 16 hour (AID 1224885); further: nearly all actives have a fitted effect of over 50% in size; further: potency means the concentration at half of the fitted maximal effect
In short: as §3

[15] = qHTS assay to identify small molecule phospholipidosis (PLD) inducers (AID 1259344; active means well fitted curve in the direction sought with a large enough effect; an effect the other way counts as inactive or inconclusive)
In short: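 HepG2 cells, 900/well, treated with compound plus LipidTOX Red for 24 h at 37 C; amiodarone positive and DMSO negative controls. Fixed with paraformaldehyde/Hoechst, then high-content imaging scored LipidTOX pit count and integrated intensity per well and per cell.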

[16] = qHTS RealTime-Glo MT Cell Viability Assay in HEK293 cells - 8 hour (AID 1224887); further: nearly all actives have a fitted effect of over 50% in size; further: potency means the concentration at half of the fitted maximal effect
In short: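 Tox21 screen in HEK293 using RealTime-Glo MT chemistry, with cells and reagent co-dispensed. Luminescence proportional to viable cell number was captured at intervals during 40 h compound exposure at 37 C.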

[17] = qHTS assay to identify small molecule antagonists of the androgen receptor (AR) signaling pathway using the MDA cell line in the presence of 0.5 nM R1881 - cell viability counter screen (AID 1259242); further: nearly all actives have a fitted effect of over 45% in size; further: potency means the concentration at half of the fitted maximal effect
In short: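 R1881 at 0.5 nM final stimulated MDA-kb2 cells during 16 hr compound treatment at 37C. Cytotoxicity read: CellTiter-Fluor fluorescence after 30 min.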

[18] = target: Androgen receptor (Homo sapiens) (UniProt P10275); assay: qHTS assay to identify small molecule antagonists of the androgen receptor (AR) signaling pathway using the MDA cell line in the presence of 0.5 nM R1881 (AID 1259243); further: nearly all actives have a fitted effect of over 50% in size; further: potency means the concentration at half of the fitted maximal effect
In short: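 We exposed MDA-kb2 cells to compounds under 0.5 nM R1881 stimulation for 16 hr at 37C and quantified MMTV-driven luciferase by luminescence.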

[19] = target: Estrogen receptor (Homo sapiens) (UniProt P03372); assay: qHTS assay to identify small molecule antagonists of the estrogen receptor alpha (ER-alpha) signaling pathway using the BG1 cell line in the presence of 0.1 nM 17-beta-estradiol (AID 1259244); further: nearly all actives have a fitted effect of over 50% in size; further: potency means the concentration at half of the fitted maximal effect
In short: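 VM7Luc4E2; 4xERE-luciferase; 0.1 nM E2 final; 22 h co-incubation, 37C; ONE-Glo luminescence after 30 min at room temperature.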

Measured: Potency

Chain of Androgen receptor (Homo sapiens) (P10275 whole entry, looked up): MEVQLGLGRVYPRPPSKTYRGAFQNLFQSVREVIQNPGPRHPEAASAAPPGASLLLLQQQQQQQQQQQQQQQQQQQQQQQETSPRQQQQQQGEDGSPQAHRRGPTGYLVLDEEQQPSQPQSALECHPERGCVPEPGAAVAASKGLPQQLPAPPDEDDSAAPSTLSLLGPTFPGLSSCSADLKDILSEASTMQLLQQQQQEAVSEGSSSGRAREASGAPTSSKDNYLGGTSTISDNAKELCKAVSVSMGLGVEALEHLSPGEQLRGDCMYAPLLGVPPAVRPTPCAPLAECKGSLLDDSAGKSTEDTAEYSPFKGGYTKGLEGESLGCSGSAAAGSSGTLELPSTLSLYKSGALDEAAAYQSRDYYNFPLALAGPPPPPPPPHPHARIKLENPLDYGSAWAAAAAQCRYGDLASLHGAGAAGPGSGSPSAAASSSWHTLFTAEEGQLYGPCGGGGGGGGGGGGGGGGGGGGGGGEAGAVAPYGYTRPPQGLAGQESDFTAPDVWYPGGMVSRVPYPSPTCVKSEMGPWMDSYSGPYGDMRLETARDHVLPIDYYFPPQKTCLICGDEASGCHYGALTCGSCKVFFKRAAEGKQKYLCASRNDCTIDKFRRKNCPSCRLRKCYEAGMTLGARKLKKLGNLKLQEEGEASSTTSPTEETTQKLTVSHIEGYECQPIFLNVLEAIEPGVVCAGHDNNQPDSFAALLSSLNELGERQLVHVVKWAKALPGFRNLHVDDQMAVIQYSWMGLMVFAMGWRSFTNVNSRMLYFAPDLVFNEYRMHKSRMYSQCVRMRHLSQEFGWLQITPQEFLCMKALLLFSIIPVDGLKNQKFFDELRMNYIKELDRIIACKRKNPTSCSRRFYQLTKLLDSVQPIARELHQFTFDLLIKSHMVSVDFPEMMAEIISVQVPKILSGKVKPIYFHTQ
Chain of Estrogen receptor (Homo sapiens) (P03372 whole entry, looked up): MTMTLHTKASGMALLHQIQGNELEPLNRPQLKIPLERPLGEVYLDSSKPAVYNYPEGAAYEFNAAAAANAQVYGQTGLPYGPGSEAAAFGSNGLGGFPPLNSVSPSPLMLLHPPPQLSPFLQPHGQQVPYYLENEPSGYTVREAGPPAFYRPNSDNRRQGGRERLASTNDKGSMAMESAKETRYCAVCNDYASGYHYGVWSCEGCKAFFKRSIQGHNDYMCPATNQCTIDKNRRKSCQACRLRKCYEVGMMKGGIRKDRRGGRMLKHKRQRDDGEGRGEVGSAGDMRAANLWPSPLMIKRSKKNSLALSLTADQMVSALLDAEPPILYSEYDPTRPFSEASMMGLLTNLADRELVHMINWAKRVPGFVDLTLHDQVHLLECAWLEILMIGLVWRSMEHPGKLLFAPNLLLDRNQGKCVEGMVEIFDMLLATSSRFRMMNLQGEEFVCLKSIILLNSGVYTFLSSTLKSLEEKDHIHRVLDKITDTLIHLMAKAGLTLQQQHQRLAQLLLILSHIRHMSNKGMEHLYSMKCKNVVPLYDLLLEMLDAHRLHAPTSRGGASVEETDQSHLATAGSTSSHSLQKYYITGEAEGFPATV

On1ccccc1=S
inactive: [1] | [3] | [5] | [6] | [7] | [10] | [13]
active: [2] 0.385 µM | [4] 3.85 µM | [8] 9.59 µM | [9] 12.1 µM | [11] 1.71 µM | [12] 3.03 µM

CN(C/C=C/C#CC(C)(C)C)Cc1cccc2ccccc12
not listed: [4] | [5] | [13] | [16] | [17] | [18] | [19]
inactive: all other assays above

Nc1ccc(N)c2ccccc12
inactive: [1] | [3] | [5] | [6] | [7] | [9] | [13]
active: [2] 54.9 µM | [16] 24.5 µM | [8] 19.3 µM | [17] 61.1 µM | [18] 19.3 µM | [19] 12.2 µM | [12] 61.1 µM

CC[C@H](c1ccc(O)cc1)[C@@H](CC)c1ccc(O)cc1
48.6 µM (active) and inactive: [12]
54.9 µM (active) and inactive: [7]
54.5 µM (active) and inactive: [11]
active: [2] 43.6 µM | [4] 24.5 µM | [18] 15.4 µM and 26.6 µM | [19] 48.6 µM
not listed: [13] | [14]
inactive: all other assays above

CSc1ccc2c(c1)C(N1CCN(C)CC1)Cc1ccccc1S2 (stereo not drawn)
active: [2] 23.9 µM
inactive: [1] | [3] | [16] | [5] | [8] | [19] | [9] | [10] | [13]

CCCCN(CCCC)C(=O)N(CCCC)CCCC
not listed: [4] | [15] | [18] | [19]
inactive: all other assays above

O=CC=C(c1ccccc1)c1ccccc1
active: [19] 69.1 µM
not listed: [4] | [11] | [12] | [15] | [16] | [18]
inactive: all other assays above

C=CC(=O)OCC(CO)(COCC(COC(=O)C=C)(COC(=O)C=C)COC(=O)C=C)COC(=O)C=C
inactive: [1] | [3] | [6] | [7] | [9]
active: [2] 21.6 µM | [14] 5.43 µM | [8] 15.2 µM | [17] 3.03 µM | [18] 2.4 µM | [11] 1.07 µM | [12] 3.03 µM | [13] 0.957 µM

Nc1ccccc1O
active: [8] 53.8 µM | [19] 30.2 µM | [11] 24 µM | [12] 19.1 µM
not listed: [4] | [9] | [15] | [16] | [18]
inactive: all other assays above

O=[N+]([O-])c1ccccc1Nc1ccccc1
not listed: [5] | [15] | [18]
inactive: all other assays above

O=C1CCCc2c1cc1ccc3cccc4ccc2c1c34
active: [4] 8.82 µM | [18] 9.81 µM
not listed: [10] | [15] | [16]
inactive: all other assays above

CCOc1ccc2nc3cc(N)ccc3c(N)c2c1
active: [2] 16.9 µM
not listed: [4] | [8] | [11] | [12] | [14] | [18]
inactive: all other assays above

c1cc(C(c2ccc(OCC3CO3)cc2)c2ccc(OCC3CO3)cc2)ccc1OCC1CO1 (stereo not drawn)
not listed: [4] | [11] | [12] | [14] | [15] | [18]
inactive: all other assays above

Cc1nc(-c2ccc3c(c2)CCN(CCC2CCC(NC(=O)/C=C/c4ccc(F)cc4)CC2)CC3)no1 (stereo not drawn)
not listed: [4] | [15] | [16] | [17]
inactive: all other assays above

Nc1ccc2c3c(cccc13)-c1ccccc1-2
inactive: [14] | [6] | [18] | [19] | [9] | [10] | [13]
active: [1] 24.8 µM | [2] 44.1 µM | [3] 44.1 µM | [4] 24.8 µM | [16] 19.7 µM | [5] 44.1 µM | [7] 39.3 µM
